Screening data from PubChem BioAssay.
In the library only some 1.2% were active in any assay of this set; here they are far more common.
PrP UTR inh – inhibition of PrP 5' UTR reporter expression; cell-based PrP 5' UTR mRNA reporter, plate reader; inhibition, % (concentration not given with the values); AID 488862, 2010; 0.35% of 340,000 active; in the data active = inhibition above about 52%; note: 0 = median of the neutral control wells
Sa ugtP lethal – growth inhibition of ugtP-null S. aureus, primary screen, RN4220 ugtP deletion, OD600 | 16 h | growth inhibition, % (test concentration not listed) | 0.54% of 330,000 active; in the data active = growth inhibition above about 68%;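 note: plate controls were untreated wells for no effect and antibiotic for full effect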
PfHsp40 rescue – rescue of yeast from PfHsp40 toxicity, primary screen, S. cerevisiae, ATP luminescence; 0.68% of 340,000 active; S. cerevisiae expressing PfHsp40, growth rescue; AID 504582, 2011; growth rescue, % at 12.5 µM; in the data active = growth rescue above about 28%, passing the limit was not always enough;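 note: yeast W303a lacking pdr1 and pdr3 grown in galactose medium; growth measured after three days at 30 °C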
TcdB inh – TcdB glycohydrolase inhibitors, primary screen, biochemical, single point, plate reader; inhibition, % at 9.99 µM; Toxin B (Clostridioides difficile), P18177; 0.24% of 350,000 active; TcdB glycohydrolase enzymatic assay; AID 652162, 2013; in the data active = inhibition above about 10%
RN4220 kill – growth inhibition of S. aureus RN4220, primary screen, OD600. 16 h. inhibition, % (concentration not given with the values). 0.33% of 330,000 active. AID 1259311, 2017; in the data active = inhibition above about 85%;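 note: plate controls were untreated cells for no effect and reference antibiotic for full effect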
PrP UTR cherry – prion 5' UTR mRNA inhibition, cherry-pick retest | 48% of 1,100 active | inhibition, % at 2.5 µM | cell-based prion protein 5' UTR reporter, plate reader | shares compounds with PrP UTR inh; in the data active = inhibition above about 54%
* marks the source's active call; other numbers are inactive results; ? = inconclusive; nt = no result given.

SMILES	PrP UTR inh	Sa ugtP lethal	PfHsp40 rescue	TcdB inh	RN4220 kill	PrP UTR cherry
NC(=O)c1cc([N+](=O)[O-])ccc1NCc1ccc(N)cc1	74*	nt	0	0	nt	75*
COc1ccc(/C=C2\SC(=S)N(CCCC(=O)NNC(=O)c3ccccc3O)C2=O)cc1	60*	nt	3	2	nt	74*
COc1ccc(C(CNC(=O)C(CCSC)NC(=O)c2ccccc2Cl)N2CCCCC2)cc1 (stereo not drawn)	72*	6	0	0	6	-21
Cc1nn(C(C)(C)C)c(C)c1/C=N/OC(=O)Nc1ccc(Cl)cc1	94*	nt	10	2	nt	93*
CCOC(=O)C1(Cc2ccccc2)CCCN(Cc2ccc(OCC)c(CO)c2)C1 (stereo not drawn)	52*	7	0	-2	6	5
Cc1nnc(N/N=C/c2cccc(C(F)(F)F)c2)n1N	-6	nt	-2	0	nt	nt
NC(=O)c1cc([N+](=O)[O-])ccc1NCc1ccc(F)cc1	-7	1	1	0	5	nt
O=C1c2ccccc2S(=O)(=O)N1Cc1nc2ccccc2s1	70*	17	1	nt	7	?
CC(=O)c1ccc(-c2cccs2)s1	69*	-11	0	1	5	-28
C(=N\Nc1nc2ccccc2[nH]1)/c1ccccn1	52*	nt	-1	1	nt	?
CN(C)c1ccc(/C=C/c2ccc3ccccc3n2)cc1	84*	-4	-2	1	-4	?
CCN(CC)c1ccc(/C=C(/C#N)C(=O)NC(C)C)o1	82*	5	0	-4	2	-24
Cc1c(NS(=O)(=O)c2ccc(C(=O)NCc3ccccc3)cc2)c(=O)n(-c2ccccc2)n1C	56*	5	0	5	7	1
CCCNC(=O)Nc1ccc2c(c1)C(=O)N(C)C[C@@H](OC)[C@H](C)CN(C(C)=O)[C@@H](C)CO2	nt	nt	nt	1	nt	nt
O=c1c2ccccc2cnn1-c1nc2ccccc2[nH]1	92*	6	-6	2	2	91*
CCOC(=O)Cc1[nH]nc2c1C(c1ccsc1)C(C#N)=C(N)O2 (stereo not drawn)	53*	7	-2	-1	13	-9
Cc1cccc(-c2ccc([C@H]3[C@@H](CO)N4CCCCN(C(=O)c5ccc6c(c5)OCO6)C[C@H]34)cc2)c1	nt	nt	nt	1	nt	nt
Cc1c2c(=O)n(-c3nc4ccccc4s3)nc-2cc(O)n1Cc1ccccc1	65*	-4	0	nt	15	35
CC(Oc1ccc(F)cc1)C(O)CCN(C)C (stereo not drawn)	74*	23	0	0	9	-12
Cc1noc(C)c1NC(=O)N(C)CC1Oc2c(NC(=O)Nc3ccccc3)cccc2C(=O)N(C(C)CO)CC1C (stereo not drawn)	nt	0	nt	nt	2	nt
C[C@@H]1CN([C@@H](C)CO)C(=O)c2ccccc2-c2ccccc2CO[C@H]1CN(C)S(=O)(=O)c1ccccc1	nt	nt	nt	1	nt	nt
NC(=O)[C@H]1[C@@H]2C(=O)O[C@@H](c3ccccc3)[C@@H](c3ccccc3)N2[C@@H](c2ccc(OCCO)cc2)[C@]12C(=O)Nc1ccccc12	nt	nt	nt	0	nt	nt
COc1ccccc1NC(=O)CCC(=O)Nc1ccccc1OC	-13	9	-2	nt	5	nt
COc1cccc(OCCn2cccc2/C=C2/C(=N)N3OC(C)=CC3=NC2=O)c1	-8	-9	0	2	-3	nt
CCN1C(=O)NC(c2cccc(C(F)(F)F)c2)C(C(=O)OC)C1C (stereo not drawn)	nt	-1	nt	nt	0	nt
CCC(=O)N1C[C@@H](C)[C@@H](OC)CN(C)C(=O)c2ccc(NC(=O)CC(F)(F)F)cc2OC[C@@H]1C	nt	nt	nt	0	nt	nt
C=CCSc1nnc(NC(=O)CSc2nnc(C)s2)s1	81*	-4	0	nt	2	-34
COc1ccc(-c2c(C3C4C=CCC[C@@]4(C)C(=O)N3Cc3ccccc3)ccc3ccccc23)cc1OC (stereo partly drawn)	nt	-7	nt	nt	-14	nt
COc1cc(/C=N/NC(=O)c2cc(-c3c(C)nn(-c4ccccc4)c3C)n[nH]2)ccc1O	-61	nt	1	1	nt	nt
